{"source": "PubChem BioAssay (NCATS)", "note": "Several values for one entry are separate records, joined by “and”; a condition that tells them apart may be missing. Equal values may be shown once. Results filed as inconclusive are left out. Activity calls are given as the source filed them. Calls follow the shape of the dose curve; as a rule, active = well fitted cell-killing curve with a large enough effect; inconclusive = small, poorly fitted or top-dose-only effect, or effect the other way; inactive = no such curve, though single readings can be large or run the other way. Potency is read from the fitted curve at half-maximal effect.", "data": [{"experiment": "Viability qHTS for spleen associated tyrosine kinase inhibitor (SYKi) naive MV4-11 cells (AID 1963823); also: nearly all actives have a fitted effect of over 40% in size", "details": "MV4-11 AML viability, CellTiter-Glo luminescence, 72 h; series mostly up to 45 µM; viability (% of control): at the top concentration", "procedure,_shortened": "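In this viability screen, compounds acted on SYK inhibitor naive MV4-11 cells for three days (72 hr, 37 C). Remaining viable cells were measured by CellTiter-Glo luminescence following a 10 min room-temperature development.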", "values": [{"smiles": "CC1CC2(O)OC(=O)C3=C2C(CCC3)[C@@]12C[C@@H](c1ccoc1)OC2=O", "note": "(some centres undefined)", "Potency": "0.321 µM (active)"}, {"smiles": "CO[C@H]1[C@@H](O)[C@H](O[C@H]2CC[C@@]3(C)C(CCC4C3CC[C@]35COC6(COC(=O)C6)C3CCC45O)C2)O[C@@H](C)[C@@H]1OC1OC(CO)C(OC2OC(CO)C(O)C(O)C2O)C(O)C1O", "note": "(some centres undefined)", "Potency": "1.23 µM (active)"}, {"smiles": "O=C(Nc1ccccc1)N1CCN(c2nc(-c3ccccc3)ns2)CC1", "Potency": "14.6 µM (active)"}, {"smiles": "Cc1ccccc1NC(=O)Nc1ccc(CC(=O)N(C)[C@@H](CC(C)C)C(=O)NCC[C@H](NC(=O)[C@@H]2CCCN2S(=O)(=O)c2cc(Cl)cc(Cl)c2)C(=O)O)cc1", "viability (% of control)": "102% [at 17.3 µM] (inactive)"}, {"smiles": "CNC(=O)c1ccc2c(c1)CCO[C@H]2CCN1CCN(c2ccc(C(N)=O)cc2)CC1", "viability (% of control)": "58.2% (inactive)"}, {"smiles": "C=C1C[C@]23C[C@@]1(O)CC[C@H]2[C@@]12C=C[C@H](O)[C@@](C)(C(=O)O1)[C@H]2[C@@H]3C(=O)O", "viability (% of control)": "74.1% (inactive)"}, {"smiles": "CC(C)(C)S(=O)(=O)c1ccc2nccc(Nc3n[nH]c4ccc(F)cc34)c2c1", "Potency": "7.42 µM (active)"}, {"smiles": "C[C@@H]1C(=O)O[C@H]2CC34[C@H]5C[C@@H](C(C)(C)C)C36[C@@H](OC(=O)[C@@H]6O)OC4(C(=O)O5)[C@]21O", "note": "(some centres undefined)", "viability (% of control)": "57.5% (inactive)"}, {"smiles": "Cc1nc(C#Cc2ccnc(Cl)c2)c(C)n1-c1ccc(OC(F)(F)F)cc1", "Potency": "20.6 µM (active)"}, {"smiles": "CC(=O)OCC(Cc1ccccc1)NC(=O)C(Cc1ccccc1)NC(=O)c1ccccc1", "note": "(centres undefined)", "viability (% of control)": "66.2% [at 17.3 µM] (inactive)"}, {"smiles": "CN1CCC(c2c(O)cc(O)c3c(=O)cc(-c4ccccc4Cl)oc23)C(O)C1", "note": "(centres undefined)", "Potency": "0.259 µM (active)"}, {"smiles": "N=c1nc2n(cc1F)C1OC(CO)C(O)C1O2", "note": "(centres undefined)", "Potency": "1.64 µM (active)"}, {"smiles": "CCCC(CCC)C(=O)NCc1ccc2c(cnn2-c2ccccc2OC)c1", "Potency": "10.3 µM (active)"}, {"smiles": "CC(=O)OC[C@]12[C@H](OC(C)=O)C(=O)[C@@H]3[C@@H](O)[C@@]14O[C@@]3(C)COC(=O)c1cccnc1[C@@H](C)[C@H](C)C(=O)O[C@@H]([C@H](O)[C@@H]2OC(C)=O)[C@]4(C)O", "Potency": "1.72 µM (active)"}, {"smiles": "OC[C@H]1O[C@@H](OCc2ccccc2)[C@H](O)[C@@H](O)[C@@H]1O", "viability (% of control)": "75.8% (inactive)"}, {"smiles": "CC(=O)O[C@H]1CC(C)(C)CC2[C@]13CO[C@@]21CCC2[C@@]4(C)CC[C@H](O[C@@H]5OC[C@H](O[C@@H]6O[C@H](CO)[C@@H](O)[C@H](O)[C@H]6O[C@@H]6OC[C@@H](O[C@@H]7O[C@H](CO)[C@@H](O)[C@H](O)[C@H]7O)[C@H](O)[C@H]6O)[C@H](O)[C@H]5O[C@@H]5O[C@H](CO)[C@@H](O)[C@H](O)[C@H]5O)[C@@](C)(CO)C4CC[C@@]2(C)[C@]1(C)C[C@H]3O", "note": "(some centres undefined)", "Potency": "1.55 µM (active)"}, {"smiles": "CC(C)(O)c1ccc2c(c1)C(=O)CC1[C@](C)(CO)CCC[C@]21C", "note": "(some centres undefined)", "viability (% of control)": "68.5% (inactive)"}, {"smiles": "CC(C)C1=CC2C(CC[C@]2(C)O)[C@](C)(O)CC1", "note": "(some centres undefined)", "viability (% of control)": "82.9% (inactive)"}, {"smiles": "CC(CO)C1CCC2(C)CC3C(CO)CC(O)C3C(C)(O)C/C=C/12", "note": "(centres undefined)", "viability (% of control)": "75.8% (inactive)"}, {"smiles": "C=C1[C@H]2[C@H](O[C@@H]3O[C@H](COC(=O)/C=C/c4cc(OC)c(O)c(OC)c4)[C@@H](O)[C@H](O)[C@H]3O)OC=C(C(=O)O)[C@H]2C[C@@H]1O", "viability (% of control)": "77.1% [at 17.3 µM] (inactive)"}, {"smiles": "C=C1C(=O)O[C@@H]2[C@H]1CC[C@H](C)[C@]1(CCC(=O)O1)C2(C)O", "note": "(some centres undefined)", "Potency": "16.4 µM (active)"}, {"smiles": "CC12CCC3c4ccc(O)cc4CCC3C1CC(OC1OC(C(=O)O)C(O)C(O)C1O)C2O", "note": "(centres undefined)", "viability (% of control)": "85.8% (inactive)"}, {"smiles": "Cc1cc(-c2ccc(/C=C3\\SC(=Nc4ccc(Cl)c(C(=O)O)c4)NC3=O)o2)c([N+](=O)[O-])cc1C", "viability (% of control)": "66.1% (inactive)"}, {"smiles": "CCOC(=O)COc1ccc2c(c1)C[C@@H](NC[C@H](O)c1cccc(Cl)c1)CC2", "Potency": "18.4 µM (active)"}, {"smiles": "C/C=C(\\C)C(=O)OC1C(C)C2(O)C(C=C(CO)CC3(O)C(=O)C(C)=CC32)C2C(C)(C)C12OC(=O)C(C)C", "note": "(centres undefined)", "Potency": "0.02 µM (active)"}, {"smiles": "Cc1cc(C)c(CNC(=O)c2cc(-c3ccc(N4CCN(C)CC4)nc3)cc3c2c(C)cn3C(C)C)c(=O)[nH]1", "Potency": "13.2 µM (active) and 18.6 µM (active)"}, {"smiles": "CN(C)C/C=C/C(=O)Nc1cc2c(Nc3ccc(F)c(Cl)c3)ncnc2cc1OC1CCOC1", "note": "(centres undefined)", "Potency": "1.16 µM (active)"}, {"smiles": "C[N+]1(C)[C@@H]2CC[C@H]1CC(OC(=O)C(O)c1ccccc1)C2", "note": "(some centres undefined)", "viability (% of control)": "91.2% (inactive)"}, {"smiles": "OC[C@H]1O[C@@H](OCc2ccccc2)[C@H](O[C@@H]2OC[C@@H](O)[C@H](O)[C@H]2O)[C@@H](O)[C@@H]1O", "viability (% of control)": "84.4% [at 17.3 µM] (inactive)"}]}]}
